Results reported in publication PMC7819943, “Rice protein-binding microarrays: a tool to detect cis-acting elements near promoter regions in rice”.
Whole data set: some 68,000 sequences, median “fluorescence intensity (a.u.)” near 9,100, cut for the highest 2% near 16,000. The sample holds the highest values, similar sequences and a random draw of the others, so the mix is not that of the screen.

molecular target: OsWRKY34 (Oryza sativa, UniProt Q0JBA9 1-250); experiment: protein-binding microarray (RPBM); PBS, 2% BSA, 51.3 ng/ul salmon testes DNA, 50 uM zinc acetate, 200 nM TF, 25 C, 1 h; high values mean tight binding; conditions: protein: recombinant; tags: N-terminal polyhistidine and DsRed monomer fusion (pET32a); label: CyDye5-dUTP incorporated in the synthesized complementary strand; 3' TTTTT single-stranded linker to array surface; dsDNA, one strand shown
Method in brief: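 Using Ni–NTA, transcription factors fused N-terminally to polyhistidine and DsRed were purified after expression in E. coli BL21-CodonPlus. These were incubated at 200 nM with a blocked, double-stranded custom Agilent array for 1 h at 25 °C in a buffer containing 50 µM zinc acetate, and the array was washed. The binding signal is per-feature fluorescence intensity (arbitrary units) on an Axon 4000B scanner.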

Chain of OsWRKY34 (Q0JBA9 entry or part of it): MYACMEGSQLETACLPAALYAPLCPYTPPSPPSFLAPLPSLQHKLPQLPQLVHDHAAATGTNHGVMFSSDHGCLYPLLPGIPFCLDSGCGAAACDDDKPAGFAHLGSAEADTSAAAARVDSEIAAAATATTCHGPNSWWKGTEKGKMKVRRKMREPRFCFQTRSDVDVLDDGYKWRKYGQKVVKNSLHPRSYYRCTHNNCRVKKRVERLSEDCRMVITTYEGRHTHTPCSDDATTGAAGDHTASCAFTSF

Going from “GCTTGCTCCAGGTGACCCAACTTTTCCATTTCCATGCATTCGGAGTCACCTAGTGCAG” to “GCTCCTCCTCCTCTTCCCGCCTCACCGCCGCACCACCTCTCGGAGTCACCTAGTGCAG”, the binding signal falls from 11300 fluorescence intensity (a.u.) to 8550 fluorescence intensity (a.u.).

First: CCGTGGGCCAGACCTTTTTCTTCGACGCTAGACCTGACTACGGAGTCACCTAGTGCAG
Second: TTCACCCACGTTTCTGCCCAACCCTCTCACCCTAGCTTAGCGGAGTCACCTAGTGCAG
The binding signal of the first is lower: 9780 fluorescence intensity (a.u.) for the first, 10800 fluorescence intensity (a.u.) for the second.

Going from “AACTTCGCAAGAGGCATGCTCTCCAGCCTCAATTTTCATGCGGAGTCACCTAGTGCAG” to “CCCCATTTTCTTTGTTTCTACTTCTCTTTCCCTTTCTTGTCGGAGTCACCTAGTGCAG”, the binding signal rises from 8410 fluorescence intensity (a.u.) to 10700 fluorescence intensity (a.u.).

First: CTCCGTCCCTCCGTACCAGTTTAAATGCAGCCGTGGATTCCGGAGTCACCTAGTGCAG
Second: GCCCGTTGCTCATCTCTCTCATCGTTTATCGCATTAAAATCGGAGTCACCTAGTGCAG
The binding signal of the first is lower: 8360 fluorescence intensity (a.u.) for the first, 17900 fluorescence intensity (a.u.) for the second.

Going from “TACTTACTCCCTCCGTATTTTAATGTATGACGCCGTTGACCGGAGTCACCTAGTGCAG” to “TTTGACGCCGTTGACTTTTTTAAAAATGTTTGACCGTTCACGGAGTCACCTAGTGCAG”, the binding signal rises from 14200 fluorescence intensity (a.u.) to 25100 fluorescence intensity (a.u.).

Going from “CCCTCCGTATTTTAATGTATGACGCCGTTGACTTTTTGACCGGAGTCACCTAGTGCAG” to “GCCCGCTGCTCTGCTCTCTCATCTTTTATCTCACTAAAATCGGAGTCACCTAGTGCAG”, the binding signal falls from 26800 fluorescence intensity (a.u.) to 8960 fluorescence intensity (a.u.).

First: GCCCGCTGCTATTCTCTCTCATCTTTTATCCTATTAAAATCGGAGTCACCTAGTGCAG
Second: ATCTATGTTTTTCTGCGGGCCGGGTTGGTTTGTTTCCTACCGGAGTCACCTAGTGCAG
The binding signal of the first is higher: 13200 fluorescence intensity (a.u.) for the first, 10300 fluorescence intensity (a.u.) for the second.

Going from “AAGTACTCCCTCCGTATTTTAATGTATGACGCCGTTGACTCGGAGTCACCTAGTGCAG” to “TTTGGGCCGGGTTTTTGGTTTCTTCCTTTTTTTTTCTGGGCGGAGTCACCTAGTGCAG”, the binding signal rises from 9690 fluorescence intensity (a.u.) to 12600 fluorescence intensity (a.u.).

Compared with “CGCTACCGGGTTGACTTTTTCCTATCCGTTTCTGGTCCGGCGGAGTCACCTAGTGCAG”, “TTTTTTTTACCGGCCTAGTTGACCACCAACCAAGCAGTACCGGAGTCACCTAGTGCAG” is lower in binding signal: 22800 fluorescence intensity (a.u.) for the first, 10100 fluorescence intensity (a.u.) for the second.

First: GCATACATCTCTACTACCTGCATCTCCATCTCAAATCAAACGGAGTCACCTAGTGCAG
Second: CTCCTCTAACGTACCATAGAGGGACATACGTTTCTGATGTCGGAGTCACCTAGTGCAG
The binding signal of the first is higher: 10400 fluorescence intensity (a.u.) for the first, 8720 fluorescence intensity (a.u.) for the second.

First: CTCTCCATCCGCTCGCGGCTCGCGCTCGCCCATCCAATCCCGGAGTCACCTAGTGCAG
Second: CATCGCCCACGCCAATGTCGTCGCCGACGTCTCGCTGCCGCGGAGTCACCTAGTGCAG
The binding signal of the first is higher: 10600 fluorescence intensity (a.u.) for the first, 8820 fluorescence intensity (a.u.) for the second.

Going from “CACGCCATTAAGCTTTTTTTATATACATATAGTCAATGTTCGGAGTCACCTAGTGCAG” to “TAATACTCCCTCCGTATTTTAATGTATGATGCCGTTGACTCGGAGTCACCTAGTGCAG”, the binding signal rises from 9130 fluorescence intensity (a.u.) to 10600 fluorescence intensity (a.u.).

Compared with “ACTCTCTCCGTATTCGTATTTTAATGTATGACGCCGTTGACGGAGTCACCTAGTGCAG”, “CTAAATGTTTGACGCCGTTGACTTTTTAAATATGTTTGACCGGAGTCACCTAGTGCAG” is higher in binding signal: 8550 fluorescence intensity (a.u.) for the first, 32300 fluorescence intensity (a.u.) for the second.

Compared with “CTCTCTCCGTATTATAATGTATGATGCCGTTGACTTTTTGCGGAGTCACCTAGTGCAG”, “TCCGTATTTTAATGTATGACGCTGTTGACTTTCGACCTACCGGAGTCACCTAGTGCAG” is lower in binding signal: 35200 fluorescence intensity (a.u.) for the first, 13900 fluorescence intensity (a.u.) for the second.

Going from “CTCCCTCCATCCCAAAATGTTTGACGCCGTTGACTTTTTACGGAGTCACCTAGTGCAG” to “ATTTTAATATTTGACGCCGTTGACTTTTTGTATGTTTGACCGGAGTCACCTAGTGCAG”, the binding signal rises from 15900 fluorescence intensity (a.u.) to 42500 fluorescence intensity (a.u.).

Going from “TCTTACTCTCTCCATCCCAAAATGTTTGACGCCGTTGACTCGGAGTCACCTAGTGCAG” to “CCCACCGTTTCCAAATGTTTGACGCCGTTGACTTTTTATCCGGAGTCACCTAGTGCAG”, the binding signal rises from 13400 fluorescence intensity (a.u.) to 31900 fluorescence intensity (a.u.).

Going from “TTAGTGATTTCTTGTCTCCTGATCATCTGTAGTCTGTAGACGGAGTCACCTAGTGCAG” to “GACCTAGCTCTGCCCTTTCTTTCTGAAATAAATAATGCATCGGAGTCACCTAGTGCAG”, the binding signal rises from 8160 fluorescence intensity (a.u.) to 8960 fluorescence intensity (a.u.).

First: CCATCACTAGAGCCTTTTGCCTTTGCTTGCACAATTACATCGGAGTCACCTAGTGCAG
Second: TGTGTGCCTGTTGTCTCATTTGATCTGCCATTTCAGCGCACGGAGTCACCTAGTGCAG
The binding signal of the first is lower: 8850 fluorescence intensity (a.u.) for the first, 10700 fluorescence intensity (a.u.) for the second.

Going from “ACCCGCACACCGTCCCGTGCCAGCTGCCTCGCCACCGTTCCGGAGTCACCTAGTGCAG” to “CCACGACACCGCTTCCAGCCCACGCAACCCTCGAACAATGCGGAGTCACCTAGTGCAG”, the binding signal falls from 11900 fluorescence intensity (a.u.) to 8170 fluorescence intensity (a.u.).

Going from “GTATTTTCGATTGTTTACACTATAATTAGACTGTTTTATACGGAGTCACCTAGTGCAG” to “CGTCGATGCCAATACAATAACCATCATCATCATCATCATTCGGAGTCACCTAGTGCAG”, the binding signal falls from 8600 fluorescence intensity (a.u.) to 8210 fluorescence intensity (a.u.).

First: TCCTCTCCCACCAATCCTTTGATCCATTCATCCCAACTTCCGGAGTCACCTAGTGCAG
Second: TGTGTGTGTATATATATGTAGCCTGTTCGCACATCATCTTCGGAGTCACCTAGTGCAG
The binding signal of the first is lower: 9340 fluorescence intensity (a.u.) for the first, 13600 fluorescence intensity (a.u.) for the second.

First: GTAATGGCATATTTGCAATTATCCCTTTGTTTATTTATTTCGGAGTCACCTAGTGCAG
Second: TCCCTAAATATATGACGTTGTTGACTTTTTAAAACATTTTCGGAGTCACCTAGTGCAG
The binding signal of the first is lower: 8510 fluorescence intensity (a.u.) for the first, 11200 fluorescence intensity (a.u.) for the second.
